This is one part of a sample in which hits are shown more often than they occur.
IL1B secr inh: blocks inflammasome-driven IL-1 beta release | THP-1 LPS/ATP IL-1B secretion, AlphaLISA, 16 h; hits give low values | activity change, % at 57.5 µM | 360,000 tested, 4.7% active | AID 743279; in the data active = activity change below about -50%; inconclusive = mostly about -30% to -49%
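Secreted IL-1B measured by AlphaLISA bead assay after 16 h compound exposure of THP-1 cells; compounds (final up to 57.5 uM) added 1 h before LPS (250 ng/mL) and ATP (1.25 mM) stimulation; lower signal means less secretion.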
HT1080 IDH1KD tx: HT-1080 IDH1 knockdown cell toxicity (counter line); HT-1080 IDH1 knockdown viability, ATP luminescence, 48 h; Potency, µM (highest dose often 46.1 µM), hits mostly cytotoxic; 360,000 tested, 2% active
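Using the IDH1-knockdown HT-1080 line run in the same batch and compound series as the NT line, viability after 48 h at 37 °C was determined by CellTiter-Glo luminescence and expressed as % activity.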
DT40 TDP1 CPT: growth inhibition of DT40 Tdp1-/-;hTDP1 cells with camptothecin (screen for TDP1 inhibitors). chicken DT40 Tdp1-/-;hTDP1 cells + 20 nM CPT, ATP luminescence, 48 h. Potency, µM (titrated, usually from 46.2 µM), most hits filed as inhibitors. 420,000 tested, 12% active. AID 686979; also: nearly all actives have a fitted effect of over 55% in size
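Chicken DT40 Tdp1-/- cells complemented with human TDP1, 400 cells/well, exposed to compounds plus 20 nM camptothecin for at least 48 h at 37 C; viability read as ATP content by CellTiter-Glo luminescence.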
HT1080-NT tox: kills 2HG-producing HT-1080-NT fibrosarcoma cells | 360,000 tested, 1.6% active | HT-1080-NT fibrosarcoma viability, CellTiter-Glo ATP luminescence, 48 h | AID 686970 | Potency, µM (doses to about 46.1 µM), hits mostly cytotoxic;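 also: NT is the 2HG producing partner of a matched IDH1 knockdown line; nearly all actives have a fitted effect of over 55% in size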
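Viability by CellTiter-Glo luminescence after 48 h compound exposure at 37C of HT-1080-NT cells (750/well, RPMI, 5% FBS). % activity scaled between DMSO wells and medium-only wells, then curve-fitted and categorized by curve class.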
ALOX12 inh: inhibitors of human 12S-lipoxygenase ALOX12; purified 12hLO, xylenol orange hydroperoxide absorbance; Potency, µM (highest dose often 108 µM), usual class: inhibitors; 580,000 tested, 1.1% active; AID 1671190
Target sequence (P18054 whole entry, looked up): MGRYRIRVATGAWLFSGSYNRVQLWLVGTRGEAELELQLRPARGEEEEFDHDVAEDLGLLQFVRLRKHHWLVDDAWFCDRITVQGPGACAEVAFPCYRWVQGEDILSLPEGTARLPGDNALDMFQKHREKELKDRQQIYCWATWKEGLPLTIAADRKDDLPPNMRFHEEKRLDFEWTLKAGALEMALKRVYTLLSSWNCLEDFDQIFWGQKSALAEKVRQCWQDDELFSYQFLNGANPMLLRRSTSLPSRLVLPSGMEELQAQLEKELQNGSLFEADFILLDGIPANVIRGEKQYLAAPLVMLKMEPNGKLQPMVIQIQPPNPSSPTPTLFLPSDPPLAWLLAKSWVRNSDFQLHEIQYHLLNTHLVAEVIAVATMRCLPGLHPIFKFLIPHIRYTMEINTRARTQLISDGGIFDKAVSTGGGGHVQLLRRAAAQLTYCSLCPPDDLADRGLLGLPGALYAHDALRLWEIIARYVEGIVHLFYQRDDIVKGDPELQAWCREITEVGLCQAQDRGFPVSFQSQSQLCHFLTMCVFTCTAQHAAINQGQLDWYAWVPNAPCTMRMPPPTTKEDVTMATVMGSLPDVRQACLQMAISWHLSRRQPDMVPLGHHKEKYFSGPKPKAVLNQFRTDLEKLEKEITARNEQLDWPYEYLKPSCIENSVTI
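Purified human 12hLO (150 nM final) in 25 mM Hepes, 0.01% Triton X-100, pH 7.0 was preincubated 15 min at room temperature with compound. Then 40 uM arachidonic acid was added, 30 min. Hydroperoxide was read by Fe-XO absorbance ratio 573/405 nm.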
DT40 TDP1 no CPT: qHTS for Inhibitors of human tyrosyl-DNA phosphodiesterase 1 (TDP1): qHTS in cells in absence of CPT; AID 686978, 2013; Potency, µM (series often up to 46.2 µM), actives largely listed as inhibitors; DT40 Tdp1-/- hTDP1 cells, no CPT, ATP luminescence, 48 h; 420,000 tested, 15% active; also: nearly all actives have a fitted effect of over 55% in size
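Growth kinetics read by CellTiter-Glo luminescence after ≥48 hr at 37 °C. Cells: DT40 Tdp1-/- stably carrying human TDP1, 400 per well, compound exposure in the absence of CPT (DMSO vehicle).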
Numbers stand for hits; [ ] = remark or other dose. Unless noted, calls follow the shape of the dose curve; as a rule, active = well fitted curve in the direction sought with a large enough effect; inconclusive = small, poorly fitted or top-dose-only effect, or another doubt; inactive = no such curve, though single readings can be large; an effect the other way counts as inactive or inconclusive.

`CO[C@H]1C(=O)N(C2CCN(C(=O)c3cccc(C#N)c3)CC2)[C@H]1c1ccncc1` gave ALOX12 inh inactive.
`Cn1nc(C(=O)NC(c2ccccc2)c2cccs2)c2ccccc2c1=O` (stereo unspecified) gave ALOX12 inh inactive.
`CC1Cc2nc(SCC(=O)c3ccccc3)n(Cc3ccccc3)c(=O)c2S1` (stereo unspecified) gave IL1B secr inh inconclusive, HT1080 IDH1KD tx inactive, DT40 TDP1 CPT 10µM, HT1080-NT tox inactive, ALOX12 inh inactive and DT40 TDP1 no CPT 10µM.
O=C(NNc1cccc(Cl)c1)c1cccnc1Oc1ccccc1 was read as HT1080 IDH1KD tx 6.5µM, DT40 TDP1 CPT inactive, HT1080-NT tox inconclusive, ALOX12 inh inconclusive and DT40 TDP1 no CPT inactive.
`CCc1cc2c(=O)c(-c3ccc4c(c3)OCCO4)coc2c(CN2CCCCC2C)c1O` (stereo unspecified) gave IL1B secr inh inconclusive, HT1080 IDH1KD tx inconclusive, DT40 TDP1 CPT 1.8µM, HT1080-NT tox inactive, ALOX12 inh inactive and DT40 TDP1 no CPT 1.5µM.
Screening COc1cc(C(=O)NC2CCN(c3cc(-c4ccc(F)cc4)[nH]n3)CC2)cc(OC)c1OC returned ALOX12 inh inactive.
For CSc1n[nH]c2nc3c(c(=O)n12)C1(CCCC1)Cc1ccccc1-3 the results were IL1B secr inh inactive, HT1080 IDH1KD tx inactive, DT40 TDP1 CPT inactive, HT1080-NT tox inactive, ALOX12 inh inactive and DT40 TDP1 no CPT inconclusive.
Screening CC(=O)Nc1cc(-c2cccc(C(=O)NCCN(C)C)c2)cn2c(-c3ccc(F)c(Cl)c3)cnc12 returned IL1B secr inh inactive, HT1080 IDH1KD tx 21µM, DT40 TDP1 CPT 2.1µM, HT1080-NT tox 16µM, ALOX12 inh inconclusive and DT40 TDP1 no CPT 1.5µM.
For COc1ccc(NC(=O)CN(C)S(=O)(=O)c2ccc3[nH]c4c(c3c2)CCCC4)cc1Cl the results were DT40 TDP1 CPT 23.1µM, ALOX12 inh inconclusive and DT40 TDP1 no CPT inconclusive.
Screening COCc1nc(-c2ccc(OC3CN(Cc4ccsc4)C3)cc2)no1 returned ALOX12 inh inactive.
`CCC(CC)C(=O)Nc1nn2c(CC(C)C)nnc2s1` gave ALOX12 inh 16µM.
`O=c1c2c(n3nnnc3n1Cc1ccccc1)-c1ccccc1CC21CCCC1` gave IL1B secr inh inactive, HT1080 IDH1KD tx inactive, DT40 TDP1 CPT inactive, HT1080-NT tox inactive, ALOX12 inh inactive and DT40 TDP1 no CPT inconclusive.
`Cc1cccc(C2CCCN2S(=O)(=O)c2ccc(C(C)(C)C)cc2)c1` (stereo unspecified) gave ALOX12 inh inactive.
For Cc1ccc(CNc2ncnc3onc(-c4cc(F)cc(F)c4)c23)cc1 the results were ALOX12 inh inactive.
Screening CCN1CCN(c2ccc(S(=O)(=O)N3CCCCC3)cc2NC(=O)COc2ccc(F)cc2Cl)CC1 returned IL1B secr inh inconclusive, HT1080 IDH1KD tx 18µM, DT40 TDP1 CPT 21µM, HT1080-NT tox 21µM, ALOX12 inh inconclusive and DT40 TDP1 no CPT inconclusive.
For Cc1cccc(-c2sc(Nc3ccccc3)n[n+]2-c2ccc(F)cc2)c1 the results were IL1B secr inh inactive, HT1080 IDH1KD tx inactive, DT40 TDP1 CPT 7.3µM, HT1080-NT tox inactive, ALOX12 inh inconclusive and DT40 TDP1 no CPT 9.2µM.
For Cc1ccc(Sc2ccc(NC(=O)CCl)cc2)c(C)c1 the results were IL1B secr inh -67, HT1080 IDH1KD tx inactive, DT40 TDP1 CPT 15µM, HT1080-NT tox inactive, ALOX12 inh inconclusive and DT40 TDP1 no CPT 18µM.
`O=C(NCCc1ccc(Cl)cc1)c1cccn1-c1nnc(N2CCCCC2)s1` gave DT40 TDP1 CPT inconclusive, ALOX12 inh inconclusive and DT40 TDP1 no CPT 23.1µM.
`C=CCNC(=O)C1CCN(c2ccc(S(=O)(=O)N3CCOCC3)cc2Cl)CC1` gave IL1B secr inh inactive, HT1080 IDH1KD tx inactive, DT40 TDP1 CPT inactive, HT1080-NT tox inactive, ALOX12 inh inactive and DT40 TDP1 no CPT inactive.
CC(C)NC(=O)N1CCC2(CC1)CN(C(=O)c1ccc3[nH]ccc3c1)Cc1ccccc1O2 was read as ALOX12 inh inactive[6.33 µM].
Screening Cc1cc(C)nc(N/N=C2/CCCC/C2=C\c2ccccc2)n1 returned IL1B secr inh inconclusive, HT1080 IDH1KD tx inconclusive, DT40 TDP1 CPT 2.06µM, HT1080-NT tox inconclusive, ALOX12 inh inactive and DT40 TDP1 no CPT 1.16µM.
`CCCC(CNC(C)=O)(C1=CCCCC1)c1ccccc1` (stereo unspecified) gave IL1B secr inh inactive, HT1080 IDH1KD tx inactive, DT40 TDP1 CPT 18µM, HT1080-NT tox inactive, ALOX12 inh inactive and DT40 TDP1 no CPT 13µM.
For O=C(CSc1cccc[n+]1[O-])Nc1cc(S(=O)(=O)N2CCOCC2)ccc1N1CCOCC1 the results were IL1B secr inh inactive, HT1080 IDH1KD tx inactive, DT40 TDP1 CPT inactive, HT1080-NT tox inactive, ALOX12 inh inactive and DT40 TDP1 no CPT inactive.
Screening O=c1cc(NCCCO)c2ccccc2o1 returned IL1B secr inh inactive, HT1080 IDH1KD tx inactive, DT40 TDP1 CPT inactive, HT1080-NT tox inactive, ALOX12 inh inactive and DT40 TDP1 no CPT inactive.
Screening CCOc1cc(Br)c2cc(C(=O)O)[nH]c2c1OC returned ALOX12 inh inactive.
For CN1C(=O)Cc2cc(S(=O)(=O)CCC(=O)Nc3ccc(F)c(Cl)c3)ccc21 the results were DT40 TDP1 CPT inconclusive, ALOX12 inh inactive and DT40 TDP1 no CPT inactive.
For COc1ccccc1CN(C)C(=O)NCc1ccccc1S(=O)(=O)N1CCCCC1 the results were ALOX12 inh inactive.
CCN(C(=O)c1cc2c(s1)-c1ccccc1SC2)c1ccccc1C was read as ALOX12 inh inactive.
For Cn1c2ccccc2c2nnc(SCc3ccc(F)cc3Cl)nc21 the results were ALOX12 inh inactive.
For CCOC(=O)c1nnn(CC(=O)Nc2cc(F)ccc2F)c1C(=O)OCC the results were IL1B secr inh -73.2, HT1080 IDH1KD tx inactive, DT40 TDP1 CPT inactive, HT1080-NT tox inactive, ALOX12 inh inactive and DT40 TDP1 no CPT inactive.
For COC(=O)C[C@@H]1C=C[C@H](NS(=O)(=O)c2cccc(F)c2)[C@@H](CO)O1 the results were IL1B secr inh inactive, HT1080 IDH1KD tx inactive, DT40 TDP1 CPT inactive, HT1080-NT tox inconclusive, ALOX12 inh inactive and DT40 TDP1 no CPT inactive.
Screening CCCS(=O)(=O)N1C[C@@H](Oc2ccccc2)C[C@@H]1C(=O)N1CCOCC1 returned ALOX12 inh inactive.
Screening COc1ccccc1N1CCN(C(=O)c2oc3ccc(Br)cc3c2C)CC1 returned IL1B secr inh inactive, HT1080 IDH1KD tx inconclusive, DT40 TDP1 CPT 2.9µM, HT1080-NT tox inconclusive, ALOX12 inh inactive and DT40 TDP1 no CPT 7.3µM.
CCOC(=O)C1CCCN(C(=S)Nc2ccc(S(=O)(=O)N3CCOCC3)cc2)C1 (stereo unspecified) was read as IL1B secr inh inactive, HT1080 IDH1KD tx inactive, DT40 TDP1 CPT inconclusive, HT1080-NT tox inactive, ALOX12 inh inactive and DT40 TDP1 no CPT 16µM.
For C#CCN(C[C@@H]1[C@@H](OC(=O)NCc2ccco2)[C@@H](OC(=O)NCc2ccco2)Cn2c(=O)ccc(=O)n21)S(=O)(=O)c1ccc(C)cc1 the results were IL1B secr inh -109.0, HT1080 IDH1KD tx inconclusive, DT40 TDP1 CPT 4.61µM, HT1080-NT tox 14.6µM, ALOX12 inh inactive and DT40 TDP1 no CPT 4.61µM.
